HIF-2a inh = blocks HIF-2a reporter activity. 786-0 RCC cells HIF-2a reporter, luciferase luminescence, overnight. inhibition, % at 18.8 µM. 360,000 tested, 0.72% active. AID 624352;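 active means inhibition of the luminescence signal of 40% or more relative to plate controls, in a single-dose primary screen at 18.75 µM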
Peg3 promoter = Peg3 promoter activity inhibition; AID 588405; HeLa PEG-Prom luciferase reporter, luminescence, overnight; inhibition, % at 20 µM; 360,000 tested, 1.7% active;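 active means inhibition of at least 50% at 20 µM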
KKLEB tox = CF airway cell cytotoxicity counter-screen | KKLEB CF airway cells viability, ATPlite luminescence, overnight; stronger effect = lower value; cells stimulated with P. aeruginosa culture filtrate | 360,000 tested, 0.36% active | activity change (cytotoxicity), % at 5 µM;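 active means corrected activity change at or below -50% at 5 µM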
TWEAK-Fn14 inh = inhibitors of TWEAK-Fn14 interaction signaling; TWEAK-stimulated Fn14 reporter cells, luciferase luminescence, 8 h; inhibition, % at 10 µM; 360,000 tested, 2% active; AID 1159606; in the data active means inhibition above about 50%
CF NFkB inh = blocks PAF-induced NF-kB reporter in cystic fibrosis cells; KKLEB NF-kB-GFP reporter, GFP fluorescence overnight; inhibition, % at 5 µM; 360,000 tested, 0.86% active; AID 588850;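 active means at least 50% inhibition at 5 µM, scaled per plate between neutral and stimulator controls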;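 further: PAF is a Pseudomonas aeruginosa culture filtrate used as stimulus; plate controls were PAF-stimulated DMSO wells for no effect and unstimulated DMSO wells for full effect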
TROY NFkB inh = TROY signaling inhibition | Q293 LMP1-TROYcd NF-kB luciferase reporter, 4 h | inhibition, % at 10 µM | 360,000 tested, 0.98% active | AID 1347056;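 active means compounds whose plate-normalised and pattern-corrected inhibition of the luciferase reporter signal at the single screening dose is 50% or more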
The depositor's hits bear a star. Most compounds without a hit are left out; they make up all but 4% or so of the library.

Screening C[N+](C)(C)CCC(=O)N1C/C(=C/c2ccccc2)C(=O)/C(=C\c2ccccc2)C1 returned HIF-2a inh 0, Peg3 promoter 77*, KKLEB tox 8, TWEAK-Fn14 inh 28, CF NFkB inh -118 and TROY NFkB inh 10.
CSCCC(NS(=O)(=O)c1ccc2c(c1)OCCO2)C(=O)N(C)Cc1ccc(C)cc1 (centres undefined) was read as HIF-2a inh 14, Peg3 promoter 18, KKLEB tox -13, TWEAK-Fn14 inh 15, CF NFkB inh 6 and TROY NFkB inh 1.
`Cc1cc(NC(=O)CSc2nc3c(sc4ccccc43)c(=O)n2CCCN2CCOCC2)n[nH]1` gave HIF-2a inh 16, Peg3 promoter 90*, KKLEB tox -25, TWEAK-Fn14 inh 14, CF NFkB inh 35 and TROY NFkB inh 10.
For COc1ccccc1-c1cc(C(=O)NC2CCN(C)CC2)c2ccc(Cl)c(C)c2n1 the results were HIF-2a inh 7, Peg3 promoter 105*, KKLEB tox -32, TWEAK-Fn14 inh -65, CF NFkB inh 13 and TROY NFkB inh 6.
For Nc1nccnc1C(=O)OCC(=O)C12CC3CC(CC(C3)C1)C2 the results were HIF-2a inh 6, Peg3 promoter -24, KKLEB tox -6, TWEAK-Fn14 inh 13, CF NFkB inh 10 and TROY NFkB inh 7.
CCCCN1C(=O)C(CC(=O)NCc2ccco2)CC(C(=O)N(C)C)=C1C (centres undefined) was read as HIF-2a inh 8, Peg3 promoter 10, KKLEB tox -18, TWEAK-Fn14 inh 14, CF NFkB inh 25 and TROY NFkB inh -11.
For Cc1nc2c(C#N)c(C)[nH]n2c(=O)c1Cc1ccccc1 the results were HIF-2a inh -7, Peg3 promoter 13, KKLEB tox -2, TWEAK-Fn14 inh 64*, CF NFkB inh 8 and TROY NFkB inh 31.
For CCOc1ccc(/C=C2\SC(=S)N(CCC(=O)O)C2=O)cc1 the results were HIF-2a inh 91*, Peg3 promoter 24, KKLEB tox 0, TWEAK-Fn14 inh 86*, CF NFkB inh 8 and TROY NFkB inh 58*.
Screening COc1ccc(CCNC(=S)NC(=O)c2cc(OC)c(OC)c(OC)c2)cc1OC returned HIF-2a inh 9, Peg3 promoter 9, KKLEB tox -14, TWEAK-Fn14 inh -14, CF NFkB inh 19 and TROY NFkB inh 13.
Cc1cccc(N(CC(=O)N2CCCC2)S(C)(=O)=O)c1 was read as HIF-2a inh 18, Peg3 promoter 12, KKLEB tox 4, TWEAK-Fn14 inh 7, CF NFkB inh -3 and TROY NFkB inh 12.
`O=S(=O)(c1ccccc1)N1CCN(Cc2cccc(Cl)c2)CC1` gave HIF-2a inh 12, Peg3 promoter 2, KKLEB tox 7, TWEAK-Fn14 inh 79*, CF NFkB inh 1 and TROY NFkB inh 21.
For COc1ccc(CC(N)c2csc(NC(=O)Nc3ccccc3-c3ccccc3)n2)cc1 (centres undefined) the results were HIF-2a inh 9, Peg3 promoter 92*, KKLEB tox -15, TWEAK-Fn14 inh 22, CF NFkB inh 15 and TROY NFkB inh 23.
O=C1/C(=C\c2cc([N+](=O)[O-])ccc2O)SC(=S)N1Cc1ccc(Cl)cc1 was read as HIF-2a inh -18, Peg3 promoter 97*, KKLEB tox -41, TWEAK-Fn14 inh 72*, CF NFkB inh 11 and TROY NFkB inh 53*.
For CC(C(=O)NC1CCCc2ccccc21)N1CCN(c2ccc(F)cc2)CC1 (centres undefined) the results were HIF-2a inh 7, Peg3 promoter 13, KKLEB tox -4, TWEAK-Fn14 inh 14, CF NFkB inh 10 and TROY NFkB inh 13.
NC(N)=NN=C1c2ccccc2-c2ccccc21 was read as HIF-2a inh 12, Peg3 promoter -1, KKLEB tox 8, TWEAK-Fn14 inh -4, CF NFkB inh -16 and TROY NFkB inh 16.
`COCCNC(=O)C(c1cccs1)N(C(=O)Cn1nnc2ccccc21)c1ccccc1` (centres undefined) gave HIF-2a inh 15, Peg3 promoter 2, KKLEB tox 5, TWEAK-Fn14 inh -1, CF NFkB inh 8 and TROY NFkB inh 0.
`COc1ccc(C(=O)C2CCCN(Cc3ccc(C#CCCO)cc3)C2)cc1F` (centres undefined) gave HIF-2a inh 12, Peg3 promoter 4, KKLEB tox -9, TWEAK-Fn14 inh -1, CF NFkB inh 24 and TROY NFkB inh 8.
Screening Cc1nc(/C=C/c2ccccc2)[nH]c(=O)c1-c1ccccc1 returned HIF-2a inh -215, Peg3 promoter -232, KKLEB tox -7, TWEAK-Fn14 inh 64*, CF NFkB inh 8 and TROY NFkB inh -5.
Screening Cc1c(NC(=O)c2cccc(NC(=O)COc3ccc(C#N)cc3)c2)c(=O)n(-c2ccccc2)n1C returned HIF-2a inh 13, Peg3 promoter 6, KKLEB tox 10, TWEAK-Fn14 inh -5, CF NFkB inh -5 and TROY NFkB inh -10.
`Oc1cccc(-c2nnc(-c3cccc(O)c3)nn2)c1` gave HIF-2a inh -12, Peg3 promoter -13, KKLEB tox -60*, TWEAK-Fn14 inh 85*, CF NFkB inh -2 and TROY NFkB inh 27.
O=C(N/N=C/c1ccccn1)c1ccc(NC(=O)c2cccc([N+](=O)[O-])c2)cc1 was read as HIF-2a inh -25, Peg3 promoter 9, KKLEB tox -2, TWEAK-Fn14 inh 11, CF NFkB inh -31 and TROY NFkB inh 27.
`CCCOc1ccc(C(=O)Nc2cccnc2)cc1` gave HIF-2a inh -178, Peg3 promoter -213, KKLEB tox -5, TWEAK-Fn14 inh 2, CF NFkB inh 9 and TROY NFkB inh -44.
For Cc1c(-c2ccccc2)oc2c(C(=O)N3CCN(c4ccccc4F)CC3)cccc2c1=O the results were HIF-2a inh 26, Peg3 promoter 31, KKLEB tox 6, TWEAK-Fn14 inh 54*, CF NFkB inh 41 and TROY NFkB inh 18.
COc1ccc(-c2nnc3sc(CN4C(=O)c5ccccc5C4=O)nn23)cc1 was read as HIF-2a inh 3, Peg3 promoter 2, KKLEB tox 10, TWEAK-Fn14 inh 93*, CF NFkB inh -10 and TROY NFkB inh 14.
Screening O=C(/C=C/c1ccccc1O)c1ccco1 returned HIF-2a inh -16, Peg3 promoter 10, KKLEB tox 3, TWEAK-Fn14 inh 23, CF NFkB inh 14 and TROY NFkB inh -34.
`Cc1cc(/C=C2\SC(=S)N(C)C2=O)c(C)n1-c1ccccc1O` gave HIF-2a inh -272, Peg3 promoter -80, KKLEB tox -8, TWEAK-Fn14 inh 96*, CF NFkB inh 9 and TROY NFkB inh 61*.
O=C(NCc1ccccc1)C(c1cc2ccccc2o1)n1c(=O)c(-c2cc3ccccc3[nH]2)nc2ccccc21 (centres undefined) was read as HIF-2a inh -54.

Bioassay records from PubChem.
